Test results published in the supplement of paper PMC6992640.
Structures can show the parent of a compound that is named as a salt. ± gives the standard deviation of the averaged measurements.

Tests used:
Test in all cases: cell viability (% of vehicle); higher = less cytotoxic
Settings in all cases: 10 µM; 72 h
[1] = tested on: HCI01 (cells of a triple-negative basal-like breast cancer xenograft)
[2] = tested on: HCI03 (cells of an ER-positive luminal breast cancer xenograft)
[3] = tested on: HCI09 (cells of a triple-negative luminal androgen receptor type breast cancer xenograft)
[4] = tested on: HCI11 (cells of an ER-positive luminal breast cancer xenograft)
[5] = tested on: HCI13 (cells of an ER-positive luminal breast cancer xenograft)
[6] = tested on: HCI16 (cells of a triple-negative basal-like breast cancer xenograft)
[7] = tested on: UCD52 (cells of a triple-negative basal-like breast cancer xenograft)
[8] = tested on: WHIM2 (cells of a triple-negative basal-like breast cancer xenograft)
[9] = tested on: WHIM30 (cells of a triple-negative basal-like breast cancer xenograft)
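Also: PDX cells carrying CMV promoter-driven luciferase, viability read as total photon flux per second by IVIS imaging following D-luciferin, vehicle control 0.1% DMSO.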

Row | Structure (SMILES) | cell viability [1] | cell viability [2] | cell viability [3] | cell viability [4] | cell viability [5] | cell viability [6] | cell viability [7] | cell viability [8] | cell viability [9]
1 | CNCC(O)C(O)C(O)C(O)CO (stereo unspecified) [Meglumine] | 80.2 ± 19 | 93.4 | 97.6 ± 1.5 | 74.4 | 142 ± 11 | 110 | 78.3 ± 1.6 | 85.9 ± 25 | 133 ± 5.2
2 | OCC1OC(OC2(CCl)OC(CCl)C(O)C2O)C(O)C(O)C1Cl (stereo unspecified) [Sucralose] | 112 ± 2.4 | 128 | 91.4 ± 5.3 | 89.1 | 70 ± 4.5 | 140 | 70.9 ± 6.8 | 124 ± 30 | 110 ± 7.1
3 | Cc1ccnc(NS(=O)(=O)c2ccc(N)cc2)n1 [Sulfamerazine] | 100 ± 36 | 131 | 88.41 ± 0.75 | 84.2 | 103 ± 8.7 | 111 | 86.8 ± 8.5 | 75.2 ± 10 | 99.5 ± 6
4 | NC(=O)NO [Hydroxyurea] | 62.8 ± 36 | 111 | 89.2 ± 7.3 | 90 | 113 ± 11 | 110 | 78.7 ± 4.1 | 96.5 ± 31 | 125 ± 3.9
5 | Nc1nc(=O)c2c([nH]1)NCC(CNc1ccc(C(=O)NC(CCC(=O)[O-])C(=O)[O-])cc1)N2C=O.O.O.O.O.O.[Ca+2] (stereo unspecified) [Leucovorin Calcium] | 104 ± 22 | 102 | 131 ± 55 | 83.9 | 108 ± 13 | 127 | 122 ± 2.5 | 67.9 ± 22 | 156 ± 29
6 | CNC(=O)CN(CCN(CCN(CC(=O)[O-])CC(=O)NC)CC(=O)[O-])CC(=O)[O-].O.[Gd+3] [Gadodiamide] | 99.5 ± 27 | 111 | 99 ± 15 | 90.1 | 83.6 ± 8.9 | 112 | 104 ± 7.4 | 92.5 ± 29 | 94.5 ± 5.2
7 | O=C(NCC(O)CO)c1ccncc1Nc1ccc(I)cc1F (stereo unspecified) | 72.8 ± 3.9 | 72.9 | 55.3 ± 28 | 83.1 | 64.4 ± 5.6 | 116 | 70.57 ± 0.44 | 41.9 ± 8.5 | 130 ± 14
8 | Cc1ccc(O)c(C(CCN(C(C)C)C(C)C)c2ccccc2)c1.O=C(O)C(O)C(O)C(=O)O (stereo unspecified) [Tolterodine tartrate] | 113 ± 38 | 101 | 96.8 ± 7.1 | 93.6 | 97.1 ± 18 | 133 | 60.5 ± 8.9 | 91.5 ± 2.5 | 92.5 ± 1.7
9 | O=c1ncnc2[nH][nH]cc1-2 [Allopurinol] | 111 ± 8.6 | 132 | 94.3 ± 13 | 110 | 98.9 ± 12 | 103 | 84.5 ± 3.3 | 97.49 ± 0.5 | 122 ± 8.1
10 | CCCS(=O)c1ccc2nc(NC(=O)OC)[nH]c2c1 (stereo unspecified) [Albendazole Oxide] | 115 ± 11 | 144 | 110 ± 35 | 105 | 68.2 ± 9.5 | 106 | 103 ± 11 | 112 ± 34 | 141.6 ± 1.2
11 | CCN1CCN(c2cc3c(cc2F)c(=O)c(C(=O)O)cn3C2CC2)CC1 [Enrofloxacin] | 105 ± 14 | 106 | 99.9 ± 18 | 91.8 | 121 ± 8.5 | 111 | 124 ± 5.2 | 130 ± 18 | 80.5 ± 6.2
12 | COC(=O)CCc1ccc(OCC(O)CNC(C)C)cc1.Cl (stereo unspecified) [Esmolol HCl] | 133 ± 46 | 121 | 96.2 ± 1.9 | 95.3 | 96.8 ± 12 | 122 | 105 ± 18 | 108 ± 17 | 113 ± 2.2
13 | O=c1ccc2ccc(OCCCCN3CCN(c4cccc5sccc45)CC3)cc2[nH]1 [Brexpiprazole] | 136 ± 21 | 106 | 85.7 ± 10 | 102 | 123 ± 5.6 | 162 | 78.3 ± 6.2 | 115 ± 9.1 | 112 ± 8.2
14 | CCN1CCCC1CNC(=O)c1cc(S(=O)(=O)CC)c(N)cc1OC (stereo unspecified) [Amisulpride] | 189 ± 32 | 126 | 108 ± 14 | 100 | 82.7 ± 0.84 | 159 | 116 ± 15 | 122 ± 4 | 139 ± 2.1
15 | COc1ccc2[nH]cc(CCNC(C)=O)c2c1 [Melatonin] | 112 ± 10 | 134 | 106 ± 2.2 | 97.8 | 108 ± 3.3 | 109 | 127 ± 5.4 | 121 ± 26 | 158 ± 17
16 | N#CC1CC2CC2N1C(=O)C(N)C12CC3CC(CC(O)(C3)C1)C2 (stereo unspecified) [Saxagliptin] | 95 ± 7.6 | 145 | 82.1 ± 5.7 | 89.2 | 85.7 ± 7 | 93.8 | 97.4 ± 5.6 | 123 ± 7.2 | 98 ± 2.8
17 | NCCCCC(NC(CCc1ccccc1)C(=O)O)C(=O)N1CCCC1C(=O)O.O.O (stereo unspecified) [Lisinopril dihydrate] | 98.2 ± 20 | 137 | 106 ± 19 | 113 | 113 ± 3.5 | 130 | 105 ± 0.53 | 94 ± 22 | 150 ± 8.1
18 | CN1C[C@@H]2c3ccccc3Oc3ccc(Cl)cc3[C@H]2C1.O=C(O)/C=C/C(=O)O [Asenapine] | 91.9 ± 7 | 93 | 68.9 ± 5.4 | 93.7 | 72.7 ± 4.8 | 121 | 71 ± 5.6 | 79.5 ± 14 | 114 ± 25
19 | CC1=C(CC(=O)O)c2cc(F)ccc2C1=Cc1ccc(S(C)=O)cc1 (stereo unspecified) [Sulindac] | 92.1 ± 23 | 89.2 | 81.5 ± 4.2 | 76.2 | 108 ± 0.55 | 119 | 97.3 ± 3.1 | 88.7 ± 6.6 | 104 ± 13
20 | CS(=O)(=O)O.OC(CCN1CCCCC1)(c1ccccc1)c1ccccc1 [Pridinol Methanesulfonate] | 113 ± 3.7 | 104 | 124 ± 47 | 119 | 92.6 ± 12 | 112 | 86.1 ± 6.1 | 164 ± 89 | 129 ± 10

Row | Structure (SMILES) | cell viability [1] | cell viability [2] | cell viability [3] | cell viability [4] | cell viability [5] | cell viability [6] | cell viability [7] | cell viability [8] | cell viability [9]
21 | COc1cc2nc(N3CCN(C(=O)C4COc5ccccc5O4)CC3)nc(N)c2cc1OC.CS(=O)(=O)O (stereo unspecified) [Doxazosin Mesylate] | 116.9 ± 0.43 | 94.7 | 73.2 ± 34 | 83.3 | 103 ± 15 | 123 | 92.4 ± 14 | 62.6 ± 10 | 117 ± 13
22 | CN1CCC(OC(c2ccccc2)c2ccccc2)CC1.Cl [Diphenylpyraline HCl] | 86 ± 3.4 | 99.9 | 97.7 ± 17 | 106 | 97.2 ± 13 | 91.7 | 75.5 ± 12 | 84.7 ± 21 | 107 ± 14
23 | CN1C2CCCC1CC(NC(=O)c1nn(C)c3ccccc13)C2 (stereo unspecified) [Granisetron] | 112 ± 1.8 | 119 | 108 ± 9.4 | 81.8 | 108 ± 12 | 89.3 | 105 ± 4.6 | 110 ± 28 | 133 ± 31
24 | NC(=O)N1c2ccccc2CC(=O)c2ccccc21 [Oxcarbazepine] | 91.5 ± 16 | 133 | 107 ± 16 | 98.9 | 104 ± 15 | 124 | 99.59 ± 0.42 | 91.2 ± 2.1 | 159 ± 3.8
25 | CCCCCCCN(CC)CCCC(O)c1ccc(NS(C)(=O)=O)cc1.CCCCCCCN(CC)CCCC(O)c1ccc(NS(C)(=O)=O)cc1.O=C(O)C=CC(=O)O (stereo unspecified) [Ibutilide Fumarate] | 93.5 ± 15 | 121 | 105 ± 18 | 103 | 130 ± 10 | 117 | 96.8 ± 2 | 122 ± 3 | 128 ± 21
26 | Cc1c(-c2cnccn2)ssc1=S [Oltipraz] | 89.2 ± 5.2 | 113 | 88.5 ± 4 | 66.1 | 89.8 ± 8.7 | 104 | 94.8 ± 9.3 | 91 ± 14 | 72.8 ± 2.9
27 | Cc1ccc2c(Cl)cc(Cl)c(O)c2n1 [Chlorquinaldol] | 102 ± 27 | 109 | 31.6 ± 15 | 52.7 | 105 ± 17 | 105 | 69.6 ± 16 | 94.2 ± 31 | 94 ± 5.7
28 | Clc1ccc(COC(Cn2ccnc2)c2ccc(Cl)cc2Cl)c(Cl)c1 (stereo unspecified) [Miconazole] | 109 ± 41 | 87.6 | 62.3 ± 36 | 82 | 47.3 ± 10 | 120 | 74.4 ± 3 | 99.6 ± 24 | 128 ± 3.7
29 | CC(C)(C)NCC(O)c1cc(O)cc(O)c1.CC(C)(C)NCC(O)c1cc(O)cc(O)c1.O=S(=O)(O)O (stereo unspecified) [Terbutaline Sulfate] | 114.4 ± 0.83 | 110 | 98.9 ± 20 | 109 | 88.5 ± 2.1 | 127 | 79.6 ± 5.6 | 106 ± 18 | 123 ± 6
30 | CCC(C)C(=O)OC1CC(C)C=C2C=CC(C)C(CCC3CC(O)CC(=O)O3)C21 (stereo unspecified) [Lovastatin] | 119 ± 27 | 115 | 88.2 ± 12 | 181 | 131 ± 14 | 142 | 50.7 ± 5.3 | 71.5 ± 6.6 | 93.17 ± 0.92
31 | Nc1nc(F)nc2c1ncn2C1OC(COP(=O)(O)O)C(O)C1O (stereo unspecified) [Fludarabine Phosphate (Fludara)] | 101 ± 16 | 134 | 98.1 ± 17 | 124 | 98.8 ± 10 | 106 | 98.2 ± 4.5 | 127 ± 32 | 115 ± 13
32 | CCCS(=O)(=O)Nc1ccc(F)c(C(=O)c2c[nH]c3ncc(-c4ccc(Cl)cc4)cc23)c1F [Vemurafenib (PLX4032, RG7204)] | 118 ± 12 | 195 | 114 ± 7.1 | 98.3 | 106 ± 4.2 | 102 | 108 ± 1.8 | 102.2 ± 0.85 | 185 ± 5.3
33 | COc1ccc(-c2ccc3cc(C(=O)O)ccc3c2)cc1C12CC3CC(CC(C3)C1)C2 [Adapalene sodium salt] | 115 ± 29 | 81.9 | 114 ± 37 | 98.3 | 183 ± 2.4 | 158 | 157 ± 19 | 104 ± 10 | 96.8 ± 6.8
34 | Cc1cccc(N(C)C(=S)Oc2ccc3ccccc3c2)c1 [Tolnaftate] | 113 ± 28 | 140 | 72.7 ± 30 | 95.2 | 96.2 ± 8.2 | 108 | 71.2 ± 2.5 | 91.6 ± 8.1 | 131 ± 9.2
35 | CCC1C(O)C2C3CCC(C(C)CCC(=O)O)C3(C)CCC2C2(C)CCC(O)CC12 (stereo unspecified) [Obeticholic Acid] | 137 ± 53 | 149 | 77.56 ± 0.36 | 112 | 81.8 ± 14 | 145 | 98.9 ± 10 | 120 ± 1.9 | 151 ± 2.4
36 | Cn1nnc2c(C(N)=O)ncn2c1=O [Temozolomide] | 136 ± 12 | 125 | 105 ± 15 | 111 | 122 ± 17 | 136 | 97.8 ± 28 | 117 ± 5.3 | 107 ± 16
37 | CCCCCCCCCCCCCCCCCCCCCCO [Docosanol (Abreua)] | 82.8 ± 2.5 | 93.4 | 82.5 ± 8 | 95.6 | 97.3 ± 27 | 84.5 | 76.5 ± 11 | 81.8 ± 19 | 102 ± 3
38 | Cc1ccc(C(=O)C(C)CN2CCCCC2)cc1.Cl (stereo unspecified) [Tolperisone HCl] | 118 ± 20 | 118 | 101 ± 3.6 | 92.5 | 47.8 ± 8.8 | 109 | 92.3 ± 8.6 | 130 ± 6.4 | 110 ± 3.9
39 | Cl.NCCc1ccc(O)c(O)c1 [Dopamine HCl] | 112 ± 25 | 103 | 113 ± 37 | 84.4 | 59 ± 2.7 | 125 | 93.6 ± 0.5 | 56 ± 2.1 | 128 ± 6.4
